Reference: PubChem BioAssay AID540298 (Southern Research Specialized Biocontainment Screening …, 2011)
Potency and affinity values are given separately. Activity calls are given as the source filed them. How the calls were made is not given here.

Assay: Vero E6 cell cytotoxicity, dose response, cytotoxicity control (AID 540298)
Conditions: Vero E6 cells viability; series mostly up to 40 µM; viability: at the top concentration

| Structure (SMILES) | viability |
| --- | --- |
| CN(C)c1cccc2c(C=C(C#N)C#N)ccc(N(C)C)c12 | 93.7% (inactive) |
| Cc1ccc(N2C(=O)C(CC(=O)Nc3cccc(F)c3)N(C3CC3)C2=O)cc1 (stereo not given) | 94.6% (inactive) |
| COc1ccc(N2CCN(CCCN)CC2)cc1 | 87.2% (inactive) |
| CCOC(=O)c1c(CN(C)C)oc2cc(CN(C)C)c(O)c(CSc3ccccc3)c12 | 93% (inactive) |
| CC(c1ccccn1)N(CCN(C)C)C(=S)Nc1cccc(F)c1 (stereo not given) | 99.1% (inactive) |
